Hits are enriched below; roughly 4% of the tested compounds scored in any of these assays.
Mtb FBA inh – Mtb fructose-bisphosphate aldolase inhibition. hit rate 2.3% among 360,000. P9WQA3. purified M. tuberculosis FBA, fluorescence read-out. inhibition, % at 1 µM; in the data active = inhibition above about 27%;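 note: 0% = vehicle and 100% = reference inhibitor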
Target sequence (P9WQA3 whole entry, looked up): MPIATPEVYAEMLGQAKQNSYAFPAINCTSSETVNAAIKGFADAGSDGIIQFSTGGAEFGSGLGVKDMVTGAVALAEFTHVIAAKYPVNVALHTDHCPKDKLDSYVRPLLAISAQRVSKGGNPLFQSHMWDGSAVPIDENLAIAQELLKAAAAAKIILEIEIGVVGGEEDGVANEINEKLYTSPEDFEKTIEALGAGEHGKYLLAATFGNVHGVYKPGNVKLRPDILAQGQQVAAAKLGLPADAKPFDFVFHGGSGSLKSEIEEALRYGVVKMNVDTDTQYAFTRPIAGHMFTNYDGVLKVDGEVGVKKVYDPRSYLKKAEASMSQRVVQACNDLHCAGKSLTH
Rv3671c protease – inhibits the M. tuberculosis serine protease Rv3671c | hit rate 0.048% among 320,000 | inhibition, % at 5.96 µM | P9WHR9 | AID 2606; in the data active = inhibition above about 38%;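 note: extracellular domain of Rv3671c used as enzyme; 0% = enzyme with DMSO and 100% = no enzyme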
Mtb bLac sens – beta-lactam sensitization of Mtb H37Rv; M. tuberculosis H37Rv growth with meropenem, percent inhibition; inhibition, % at 25 µM; hit rate 0.27% among 330,000; call rule not given here;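 note: growth measured after seven days incubation then overnight dye step; 0% = bacteria only wells and 100% = bacteria with antibiotic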
UGM FP inh – inhibitors of M. tuberculosis UDP-galactopyranose mutase. P9WIQ1. purified UGM, fluorescence polarization probe displacement. inhibition, % at 10 µM. hit rate 0.06% among 320,000; in the data active = inhibition above about 10%, passing the limit was not always enough
GDH-TPI counter – inhibits GDH-TPI coupling enzymes, artifact for Mtb FBA screen. GDH-TPI coupled enzyme counterscreen, NADH absorbance. inhibition, % at 4.8 µM. AID 588335. hit rate 1.2% among 360,000; in the data active = inhibition above about 30%;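 note: 0% = DMSO wells and 100% = wells lacking the enzyme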
RecA splice inh – inhibitors of M. tuberculosis RecA intein splicing; P9WHJ3; cell-free RecA intein splicing, fluorescence; inhibition, % (test concentration not listed); hit rate 0.75% among 290,000; AID 2221; in the data active = inhibition above about 30%;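 note: 0% = vehicle wells and 100% = reference inhibitor control wells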
* = called active by the depositor; i = inactive; . = no result shown; + = active, no number.

SMILES | Mtb FBA inh | Rv3671c protease | Mtb bLac sens | UGM FP inh | GDH-TPI counter | RecA splice inh
C=CCNC(=O)NC(=O)CN1C(=O)NC(c2ccccc2)(c2ccccc2)C1=O | 0.5 | -4.0 | 2.4 | 3.0 | 4.0 | 0.8
O=C(NCC1(c2ccccc2)CCCC1)C(=O)NCC1(c2ccccc2)CCCC1 | 1.5 | . | . | . | 9.8 | 1.0
CCOC(=O)CSc1nc2c(sc(=S)n2-c2ccc(CC)cc2)c(=O)[nH]1 | 2.6 | -1.6 | 2.8 | 2.3 | 33.0* | -1.4
Cc1cccc(N2CN=c3s/c(=C\c4ccccn4)c(=O)n3C2)c1 | -1.2 | -2.8 | 0.7 | -3.7 | 64.1* | -2.8
CCOC(=O)COc1ccc(C(c2c(C)[nH][nH]c2=O)c2c(C)[nH][nH]c2=O)cc1 | -1.9 | -4.2 | 3.0 | 1.3 | -1.1 | -0.5
COc1ccc(-c2cc(-c3ccccc3)nc3ncnn23)cc1 | + | 3.6 | -1.3 | -0.4 | 25.4 | -1.5
CCOC(=O)C(/C=C(\C#N)C(=O)OCC)=C(/N)N1CCN(c2c(C)cccc2C)CC1 | 4.5 | 6.4 | -12.0 | 5.6 | 50.2* | -1.2
CC(OC(=O)C1=Cc2ccccc2OC1)C(=O)NCC1CCCO1 (stereo unspecified) | 0.8 | . | . | . | -0.9 | .
COc1ccc(CN2CCc3c([nH]c4ccccc34)C2)cc1Br | 11.2 | 3.0 | -6.2 | -0.8 | 42.9* | .
Cc1c(OCC(=O)NCCN2CCOCC2)ccc2c1oc(=O)c1ccccc12 | 124.0* | -2.9 | 0.9 | 0.9 | 13.9 | -0.4
COC(=O)C(C(C)=O)C1=C/C(=N\S(=O)(=O)c2ccc(C)cc2)c2ccccc2C1=O (stereo unspecified) | 3.4 | -17.0 | 0.2 | 2.0 | 2.4 | 17.5
COCc1cc(=O)n2c([nH]c3ccccc32)c1C#N | + | 1.9 | 3.5 | 1.4 | 19.2 | -78.5
O=C(Nc1ccc(S(=O)(=O)N2CCOCC2)cc1)C1CCN(S(=O)(=O)c2ccccc2)CC1 | -1.9 | -0.1 | -3.2 | . | -2.1 | 1.1
COc1ccc(CCNC(=O)c2cccc(S(=O)(=O)N3CCc4ccccc4C3)c2)cc1 | 3.7 | -24.3 | -13.9 | -0.7 | 4.8 | .
CCC(C)Nc1cc(C)c(C#N)c2nc3ccccc3n12 (stereo unspecified) | + | 2.9 | -2.8 | -0.3 | 14.7 | -121.8
Cc1oc2c(CN(C)C)c(O)ccc2c(=O)c1-c1cscn1 | 65.9* | 5.6 | 3.9 | -0.9 | 26.2 | -4.7
Cc1cc(-c2ccccc2)nc(N/N=C/c2ccccc2)n1 | 3.8 | -1.1 | 40.1 | -2.0 | 16.9 | -5.4
Fc1ccc(-c2cn3ccccc3n2)cc1 | 26.4 | 4.3 | 12.2 | 0.6 | 2.6 | 1.3
COc1cc(C2/C(=C(\O)c3ccc4c(c3)OCCO4)C(=O)C(=O)N2CCN2CCOCC2)cc(OC)c1OC (stereo unspecified) | 1.8 | . | -2.5 | 2.8 | 9.7 | -0.5
Cc1nn(-c2ccc(F)cc2F)c(=O)c2noc(C)c12 | 0.8 | 5.8 | -13.1 | 1.5 | 1.5 | -0.9
Cc1c(C)c2c(OCC(=O)NCC(=O)NCC(=O)O)cc3c(c2oc1=O)CCC(C)(C)O3 | + | -5.3 | 9.5 | -1.1 | 11.6 | -0.1
COc1ccc(-c2[nH]c(-c3ccc(C(=O)O)cc3)nc2-c2ccccc2)cc1 | + | 5.0 | 0.3 | 4.0 | 11.1 | -4.6
COc1cccc(Cn2c(N)c(C#N)c3nc4ccccc4nc32)c1OC | 7.4 | -29.7 | 60.5 | 0.3 | 7.2 | 12.6
COc1ccc(N/N=C(\C#N)C(=N)N2CCCCC2)cc1 | -5.5 | 12.6 | 35.7 | -1.9 | 3.4 | 2.2
CN(c1ccccc1)c1ccc(/C=N/NC(=O)CC#N)cc1 | 8.6 | 8.2 | 44.4 | 3.0 | 31.3* | 0.6
SMILES | Mtb FBA inh | Rv3671c protease | Mtb bLac sens | UGM FP inh | GDH-TPI counter | RecA splice inh
Cc1c(C)c2cc(Cl)c(OCC(=O)N3C[C@H]4C[C@@H](C3)c3cccc(=O)n3C4)cc2oc1=O | 8.7 | 3.2 | -4.5 | -2.3 | 9.8 | 17.2
COc1c(O)cccc1[C@H](O)C1CCN(CCc2ccc(F)cc2)CC1 | -0.7 | 6.3 | -0.9 | 0.0 | -4.4 | -3.0
O=C(CCc1ccc(O)cc1)c1c(O)cc(O)cc1O[C@@H]1O[C@H](CO)[C@@H](O)[C@H](O)[C@H]1O | 1.8 | -4.2 | 0.6 | -0.9 | 33.3* | -2.4
O=C1CCCC2=C1C(c1ccc(O)c(O)c1)c1c(ccc3ncccc13)N2 (stereo unspecified) | -2.2 | -0.5 | -5.3 | 0.9 | 9.5 | -2.1
Cc1sc(NC(=O)c2ccco2)c(C(c2cccnc2)N2CCCC2)c1C (stereo unspecified) | 1.0 | 8.0 | -7.3 | 0.6 | 31.1* | 17.6
Cc1c(C)c2ccc(OCC(=O)Nc3cccnc3)cc2oc1=O | 22.4 | 0.6 | -8.1 | 1.0 | 19.0 | -0.7
Cc1ccc(Cn2c(C)c(C(=O)NCc3cccs3)sc2=O)cc1 | 1.2 | . | . | . | 3.4 | .
Nc1c(C(=O)NCCN2CCOCC2)c2nc3ccccc3nc2n1CCc1ccccc1F | 124.3* | -1.2 | 63.9 | -2.7 | 26.9 | -75.5
O=C(O)c1ccccc1C(=O)OCCCCOC(=O)c1ccccc1C(=O)O | -0.7 | 1.9 | 8.6 | 10.8* | -0.9 | -0.4
COc1cc(/C=N/Nc2ccc(S(N)(=O)=O)cc2[N+](=O)[O-])cc(OC)c1O | -22.9 | 7.7 | -7.8 | 3.0 | 41.5* | -1.8
CCC[C@@H](NS(=O)(=O)c1ccc(C)cc1)C(=O)Oc1ccc2c3c(c(=O)oc2c1)CCC3 | + | -8.4 | 65.9 | -3.5 | 13.2 | -0.5
CC(C)c1[nH]nc2c1C(c1cccnc1)C(C#N)=C(N)O2 (stereo unspecified) | -0.6 | -7.5 | -2.9 | 2.9 | 0.5 | 42.7*
C=CCN1C(=O)S/C(=C/c2ccsc2)C1=O | -0.5 | 2.5 | -12.8 | -0.5 | 23.4 | -2.7
O=C(N/N=C/c1sc(=O)n(Cc2ccc(Br)cc2)c1Cl)c1ccco1 | -1.3 | -6.9 | 4.9 | 2.2 | 28.8 | 1.7
COC(=O)c1nc(-c2ccccc2)oc1N(C)C | 172.9* | -3.2 | -4.3 | -0.3 | 18.7 | -1.6
OCC[C@@H]1C[C@H](O)[C@@H](O)[C@@]2(OCCc3cc(Cl)ccc32)O1 | 1.4 | . | . | . | . | .
O=C1c2ccccc2NC(c2ccccc2O)N1O (stereo unspecified) | 2.8 | -3.7 | 12.2 | -0.2 | -11.8 | -31.0
COc1ccc(C=CC(C)=NNC(=O)c2ccncc2)cc1 | -0.2 | . | . | . | 54.4* | .
COc1cc(OC)c(-c2nc3ccccc3s2)cc1OC | + | 3.3 | 83.1 | -1.2 | 12.9 | -1.3
Cc1ccc(NC(=O)CCl)cc1S(=O)(=O)N1CCCCCC1 | -2.7 | 13.8 | 96.2 | -1.7 | -4.1 | 52.4*
O=C(Nc1ccc(Br)cn1)c1ccc(COc2c(F)c(F)cc(F)c2F)o1 | -0.8 | -4.6 | -1.8 | -0.4 | -7.6 | .
COCCn1c(N)c(C#N)c2nc3ccccc3nc21 | 115.5* | -24.5 | -7.4 | -2.1 | 9.4 | -225.2
Cc1ccc(S(=O)(=O)Oc2cccc(/C=N/Nc3ccc(C(=O)O)cc3)c2)cc1 | 3.0 | 6.9 | 15.8 | -0.2 | 31.4* | 1.1
CCOc1ccc(-c2cc(NC(=O)c3c(F)cccc3F)c(C(=O)O)s2)cc1 | -0.1 | . | 15.1 | -1.9 | 31.7* | 4.7
COc1ccc(-c2cc(-c3ccccc3)nc(Cl)n2)cc1OC | 11.7 | -16.5 | 91.8 | -1.9 | 32.9* | -2.3
